This is part of a sample that, as a whole, favours compounds with a hit. Of some 79,000 tested, about 15% had one in any assay. Values without a mark were called inactive. Active and inactive are the calls of the source. Cut-off read from the data, not from the text of the source: active = growth inhibition above about 70%; inactive = the rest.

Assay [1] can be described thus: NCI Yeast Anticancer Drug Screen. Data for the rad50 strain (AID 155).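 Note: 0% = growth of vehicle-only cultures of the same strain.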 Conditions: S. cerevisiae rad50 strain growth inhibition, stronger effect = higher value; at 50.0 µM unless noted. An outline of the steps:
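Relative growth inhibition (compound vs vehicle) was measured in yeast with a defined repair-gene alteration.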

Assay [2] in a line: NCI Yeast Anticancer Drug Screen. Data for the mec2-1 strain (AID 157). To be noted: S. cerevisiae mec2-1 strain, stronger effect = higher value; at 50.0 µM unless noted. Put shortly: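 Yeast mec2-1 mutant treated with compound. Readout: growth inhibition vs vehicle controls.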
Assay [3] can be described thus: NCI Yeast Anticancer Drug Screen. Data for the sgs1 mgt1 strain (AID 161).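 Note: 0% = growth of cultures given vehicle only.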 Conditions: S. cerevisiae sgs1 mgt1 strain, stronger effect = higher value; at 50.0 µM unless noted. An outline of the steps: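 Mutant yeast exposed to compound; growth scored against vehicle-only wells.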
Assay [4] can be described thus: NCI Yeast Anticancer Drug Screen. Data for the cln2 rad14 strain (AID 165).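 Note: 0% = growth equal to vehicle treated cultures.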 Conditions: S. cerevisiae cln2 rad14 strain, stronger effect = higher value; at 50.0 µM unless noted. An outline of the steps: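 cln2 rad14 yeast strain; compound exposure; growth inhibition read vs vehicle controls.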
Assay [5] can be described thus: NCI Yeast Anticancer Drug Screen. Data for the bub3 strain (AID 167). Conditions: S. cerevisiae bub3 mutant strain, stronger effect = higher value; at 50.0 µM unless noted. An outline of the steps:
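Screening used yeast with an engineered genetic alteration affecting cell cycle control. Compound-exposed cultures were compared with vehicle cultures, and reduced growth was taken as inhibition.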

Assay [6] is described as follows: NCI Yeast Anticancer Drug Screen. Data for the mlh1 rad18 strain (AID 175). To be noted: S. cerevisiae mlh1 rad18 strain growth inhibition, stronger effect = higher value; at 50.0 µM unless noted. Put shortly: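 Yeast w/ defined DNA-repair lesions; compound exposure; growth vs vehicle controls → % inhibition.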

Regarding `Cc1ccc(C(C)C)cc1NC(=O)c1ccc([N+](=O)[O-])cc1`, the growth inhibition in assay [1] is -5.15%; in assay [2], 16.4%; in assay [3], 16.9%; in assay [4], -5.8%; in assay [5], 2.6%; in assay [6] it was 21.6%.

Take `CCCCCCNC(=O)CCN(C(=O)O)S(=O)(=O)c1ccc(NC(=O)c2ccccc2)cc1`: the growth inhibition in assay [1] was 11.7%; in assay [2], -3.45%; in assay [3], 8.6%; in assay [4], 17.7%; in assay [5] it was 7.4%; in assay [6], -1.45%.

As for `C(/C=N/NC1=NCCN1)=N\NC1=NCCN1`, the growth inhibition in assay [1] is 42%; in assay [2], 18.1%; in assay [3], 28.4%; in assay [4], 2.85%; in assay [5], 36.6%; in assay [6], 41.5%.

With `CC(=O)Sc1ccc2c(c1)-c1ccccc1C2=O`, the growth inhibition in assay [1] was 28.6%; in assay [2], 27.2%; in assay [3], 22.4%; in assay [4], 8.25%; in assay [5], 39.6%; in assay [6] it was 16.9%.

As to `O=C(Nc1ccc(Cl)cc1)NC1OC(=O)C(Cl)=C1Cl` (stereo not given), the growth inhibition is 23.4% in assay [1]; 9.3% in assay [2]; 8.55% in assay [3]; -17.9% in assay [4]; 3.5% in assay [5]; 23.1% in assay [6].

As for `CC(C)COC(=O)C(CC(C)C)NC(=O)C(C)O` (stereo not given), the growth inhibition in assay [1] was 5.95%; in assay [2], -17.4%; in assay [3] it was -13.3%; in assay [4] it was 10.8%; in assay [5], -14.7%; in assay [6], 6.6%.

Turning to `O=C(c1ccccc1)C1(c2ccccc2)OC1(C(=O)c1ccccc1)c1ccccc1` (stereo not given), the growth inhibition in assay [1] was 15.4%; in assay [2], -4.75%; in assay [3] it was 7.5%; in assay [4], -7.65%; in assay [5], -3.3%; in assay [6], 4.2%.

Regarding `CCOC(=O)CON=c1c2ccccc2ccc2ccccc12`, the growth inhibition in assay [1] was 4.05%; in assay [2] it was -5.85%; in assay [3] it was -22.5%; in assay [4], 3.4%; in assay [5], -10.2%; in assay [6], -2.45%.

For `Cc1ccc2[nH]c(C(=O)O)cc2c1`, the growth inhibition in assay [1] is 31.1%; in assay [2] it was -6.8%; in assay [3], 10.8%; in assay [4], 10.3%; in assay [5], 9%; in assay [6], 28.1%.

Regarding `Cc1ccc(Cl)c(NC(=O)Nc2ccccc2Cl)c1`, the growth inhibition in assay [1] is -3.7%; in assay [2], 3.65%; in assay [3], -7.2%; in assay [4], -15.2%; in assay [5] it was -2.5%; in assay [6], 20.4%.

As for `O=C(Nc1ccccc1)c1cc(S(=O)(=O)Nc2n[nH]c(=O)[nH]2)c(SSc2cc(Cl)c(C(=O)Nc3ccccc3)cc2S(=O)(=O)Nc2n[nH]c(=O)[nH]2)cc1Cl`, the growth inhibition in assay [1] was 18.8%; in assay [2] it was 22.7%; in assay [3] it was -8.5%; in assay [4], -6.35%; in assay [5] it was -2.25%; in assay [6], 25.4%.

As for `O=C1C2=C(C(=O)C3=C1C1CCC3C1)C1CCC2C1`, the growth inhibition in assay [1] was 4.1%; in assay [2], -34.1%; in assay [3] it was -11.7%; in assay [4] it was -15.2%; in assay [5], -5.25%; in assay [6], 0.7%.

As for `C1=C(c2ccccc2)N(C2CCCCC2)C(c2ccccc2)=CN1Cc1ccccc1`, the growth inhibition in assay [1] was 45%; in assay [2], 31.9%; in assay [3] it was 69.5%; in assay [4] it was 42%; in assay [5], 50.1%; in assay [6], 70.8% (active).

Turning to `CN(C)CCC(=O)C(=Cc1ccc(Cl)c(Cl)c1)C(=O)CCN(C)C`, the growth inhibition in assay [1] was 93.2% (active); in assay [2] it was 97.7% (active); in assay [3], 95% (active); in assay [4], 79.8% (active); in assay [5], 97.8% (active); in assay [6], 98% (active).

With `O=C(O)Cc1cc2c(cc1I)OCO2`, the growth inhibition is -1.2% in assay [1]; 22.9% in assay [2]; 2.15% in assay [3]; -18.9% in assay [4]; -11.2% in assay [5]; -0.55% in assay [6].

For the molecule `C=C1C(=O)C23CC1CCC2C12CO[C@H](O)[C@H]1C(C)(C)[C@H](OC(C)=O)C[C@H]2OC3=O` (stereo not given in full), the growth inhibition in assay [1] was 4.75%; in assay [2], 4.15%; in assay [3], 1.8%; in assay [4], 6.1%; in assay [5], 0.85%; in assay [6], -76.2%.

Consider `COC1OC2COc3ccccc3OC2C2C1N2C(N)=O` (stereo not given), for which the growth inhibition in assay [1] is 7.4%; in assay [2] it was 0.7%; in assay [3], 4.5%; in assay [4] it was -6.65%; in assay [5] it was -2.85%; in assay [6], 3.8%.

As to `CN(C)C(=O)Sc1cccc([N+](=O)[O-])c1`, the growth inhibition was 9.5% in assay [1]; -14.9% in assay [2]; -21.8% in assay [3]; -38.3% in assay [4]; 10.5% in assay [5]; -25.6% in assay [6].

Consider `Cc1cc2c(C(C)C)c(O)c(O)c(C=NC(C)c3ccccc3)c2c(O)c1-c1c(C)cc2c(C(C)C)c(O)c(O)c(C=NC(C)c3ccccc3)c2c1O` (stereo not given), for which the growth inhibition is 18.2% in assay [1]; 7.35% in assay [2]; 15.3% in assay [3]; 11.9% in assay [4]; 30.9% in assay [5]; 7.95% in assay [6].

As to `CCCCCCCCCCCCCCCCCCOC(=O)CC(C)=O`, the growth inhibition in assay [1] was -2.75%; in assay [2] it was -4.55%; in assay [3], -12.2%; in assay [4], -5%; in assay [5], -9.2%; in assay [6], 3.95%.

Values taken from PubChem BioAssay (NCI).
